Results reported in PubChem BioAssay AID1159580 (chemical genetic matrix, 2015).
Hit rate of the full screen: of about 5,500 compounds, about 2,000 (36%) were called active. Another 18% or so got no clear call; they are omitted. Cut-off read from the data, not from the text of the source: active = normalized growth mostly below about 0.91 (no sharp cut-off); inconclusive = no clear call, values can overlap the other calls; inactive = mostly above about 0.92. This is one part of the list.

Test: chemical genetic growth profiling, strain panel (AID 1159580);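 note: tested at 20 µM; growth read once vehicle control cultures reached saturation at 30 °C; 1 = growth at the plate median or of vehicle wells; lower values mean less growth of the strain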
Details: growth OD

Measured: normalized growth

CC1(C)O[C@@H]2CC3C4C[C@H](F)C5=CC(=O)CC[C@]5(C)C4[C@@H](O)C[C@]3(C)[C@]2(C(=O)CO)O1 (some centres not stated)
inactive: S. cerevisiae deletion strains, locus YJR075W, strain HOC1, stronger effect = lower value 1.01 | S. cerevisiae deletion strains, locus YKL009W, strain mrt4, stronger effect = lower value 0.999 | S. cerevisiae deletion strains, locus YKL068W, stronger effect = lower value 1.02 | S. cerevisiae deletion strains, locus YKL085W, strain MDH1 (second series), stronger effect = lower value 1 | S. cerevisiae deletion strains, locus YKL085W, strain MDH1, stronger effect = lower value 1 | S. cerevisiae deletion strains, locus YKL160W, strain elf1, stronger effect = lower value 0.988 | S. cerevisiae deletion strains, locus YKL190W, strain CNB1, stronger effect = lower value 1.02 | S. cerevisiae deletion strains, locus YKR001C, strain vps1, stronger effect = lower value 1.01 | S. cerevisiae deletion strains, locus YKR026C, strain gcn3, stronger effect = lower value 1 | S. cerevisiae deletion strains, locus YKR091W, strain srl3, stronger effect = lower value 0.997 | S. cerevisiae deletion strains, locus YLL001W, strain dnm1, stronger effect = lower value 0.977 | S. cerevisiae deletion strains, locus YLL026W, stronger effect = lower value 1.01 | S. cerevisiae deletion strains, locus YLL041C, strain sdh2, stronger effect = lower value 1.01 | S. cerevisiae deletion strains, locus YLR027C, strain aat2, stronger effect = lower value 1.02 | S. cerevisiae deletion strains, locus YLR039C, strain RIC1, stronger effect = lower value 1.03 | S. cerevisiae deletion strains, locus YLR058C, strain SHM2, stronger effect = lower value 1.02 | S. cerevisiae deletion strains, locus YLR102C, strain apc9, stronger effect = lower value 1.01 | S. cerevisiae deletion strains, locus YLR113W, strain HOG1, stronger effect = lower value 1.02 | S. cerevisiae deletion strains, locus YLR221C, strain rsa3, stronger effect = lower value 0.999 | S. cerevisiae deletion strains, locus YLR258W, strain gsy2, stronger effect = lower value 1.02 | S. cerevisiae deletion strains, locus YLR262C, strain YPT6 (second series), stronger effect = lower value 0.988 | S. cerevisiae deletion strains, locus YLR262C, strain YPT6, stronger effect = lower value 1.04 | S. cerevisiae deletion strains, locus YLR268W, strain sec22, stronger effect = lower value 1.01 | S. cerevisiae deletion strains, locus YLR320W, strain mms22, stronger effect = lower value 0.985 | S. cerevisiae deletion strains, locus YLR330W, strain CHS5, stronger effect = lower value 1.01 | S. cerevisiae deletion strains, locus YLR342W, strain FKS1 (second series), stronger effect = lower value 0.997 | S. cerevisiae deletion strains, locus YLR342W, strain FKS1, stronger effect = lower value 1.01 | S. cerevisiae deletion strains, locus YLR357W, strain rsc2, stronger effect = lower value 0.968 | S. cerevisiae deletion strains, locus YLR370C, strain arc18, stronger effect = lower value 1 | S. cerevisiae deletion strains, locus YLR371W, strain rom2, stronger effect = lower value 1 | S. cerevisiae deletion strains, locus YLR384C, strain iki3, stronger effect = lower value 0.986 | S. cerevisiae deletion strains, locus YLR418C, strain cdc73, stronger effect = lower value 1.01 | S. cerevisiae deletion strains, locus YML016C, strain PPZ1, stronger effect = lower value 1.01 | S. cerevisiae deletion strains, locus YML032C, strain rad52, stronger effect = lower value 0.996 | S. cerevisiae deletion strains, locus YML120C, strain ndi1, stronger effect = lower value 1.01 | S. cerevisiae deletion strains, locus YML124C, strain tub3, stronger effect = lower value 1.01 | S. cerevisiae deletion strains, locus YMR058W, strain fet3, stronger effect = lower value 1.02 | S. cerevisiae deletion strains, locus YMR078C, strain ctf18, stronger effect = lower value 1.01 | S. cerevisiae deletion strains, locus YMR125W, strain sto1, stronger effect = lower value 1.02 | S. cerevisiae deletion strains, locus YMR129W, stronger effect = lower value 1.02 | S. cerevisiae deletion strains, locus YMR205C, strain PFK2, stronger effect = lower value 1.01 | S. cerevisiae deletion strains, locus YMR223W, strain ubp8, stronger effect = lower value 0.993 | S. cerevisiae deletion strains, locus YMR231W, strain pep5, stronger effect = lower value 1 | S. cerevisiae deletion strains, locus YMR263W, strain SAP30, stronger effect = lower value 1.02 | S. cerevisiae deletion strains, locus YMR307W, strain GAS1, stronger effect = lower value 1.01 | S. cerevisiae deletion strains, locus YNL067W, strain RPL9B, stronger effect = lower value 1.01 | S. cerevisiae deletion strains, locus YNL071W, strain lat1, stronger effect = lower value 1.01 | S. cerevisiae deletion strains, locus YNL128W, strain TEP1, stronger effect = lower value 1.02 | S. cerevisiae deletion strains, locus YNL153C, strain GIM3, stronger effect = lower value 1.01 | S. cerevisiae deletion strains, locus YNL183C, strain NPR1, stronger effect = lower value 0.931 | S. cerevisiae deletion strains, locus YNL209W, strain ssb2, stronger effect = lower value 0.999 | S. cerevisiae deletion strains, locus YNL233W, strain BNI4, stronger effect = lower value 1.01 | S. cerevisiae deletion strains, locus YNL248C, strain rpa49, stronger effect = lower value 0.987 | S. cerevisiae deletion strains, locus YNL250W, strain rad50, stronger effect = lower value 1 | S. cerevisiae deletion strains, locus YNL271C, strain bni1, stronger effect = lower value 1.01 | S. cerevisiae deletion strains, locus YNL298W, strain CLA4, stronger effect = lower value 1 | S. cerevisiae deletion strains, locus YNL307C, strain MCK1, stronger effect = lower value 1.01 | S. cerevisiae deletion strains, locus YNL322C, strain KRE1 (second series), stronger effect = lower value 0.993 | S. cerevisiae deletion strains, locus YNL322C, strain KRE1, stronger effect = lower value 1.02 | S. cerevisiae deletion strains, locus YNR049C, strain mso1, stronger effect = lower value 1 | S. cerevisiae deletion strains, locus YNR052C, strain pop2, stronger effect = lower value 0.999 | S. cerevisiae deletion strains, locus YOL006C, strain TOP1, stronger effect = lower value 1.04 | S. cerevisiae deletion strains, locus YOL012C, strain htz1 0.952 | S. cerevisiae deletion strains, locus YOL147C, strain pex11, stronger effect = lower value 1.01 | S. cerevisiae deletion strains, locus YOR001W, strain rrp6, stronger effect = lower value 1 | S. cerevisiae deletion strains, locus YOR061W, strain CKA2, stronger effect = lower value 1.01 | S. cerevisiae deletion strains, locus YOR069W, strain VPS5, stronger effect = lower value 1.01 | S. cerevisiae deletion strains, locus YOR070C, strain gyp1, stronger effect = lower value 1.01 | S. cerevisiae deletion strains, locus YOR080W, strain dia2, stronger effect = lower value 1.02 | S. cerevisiae deletion strains, locus YOR083W, strain WHI5, stronger effect = lower value 0.946 | S. cerevisiae deletion strains, locus YOR106W, strain vam3, stronger effect = lower value 1.01 | S. cerevisiae deletion strains, locus YOR136W, strain idh2, stronger effect = lower value 0.994 | S. cerevisiae deletion strains, locus YOR144C, strain elg1, stronger effect = lower value 1 | S. cerevisiae deletion strains, locus YOR184W, strain ser1, stronger effect = lower value 1 | S. cerevisiae deletion strains, locus YOR231W, strain MKK1, stronger effect = lower value 1.03 | S. cerevisiae deletion strains, locus YOR265W, strain rbl2, stronger effect = lower value 1.01 | S. cerevisiae deletion strains, locus YOR270C, strain vph1, stronger effect = lower value 1.03 | S. cerevisiae deletion strains, locus YOR290C, strain snf2, stronger effect = lower value 1.01 | S. cerevisiae deletion strains, locus YOR316C, strain cot1, stronger effect = lower value 1.01 | S. cerevisiae deletion strains, locus YPL051W, strain arl3, stronger effect = lower value 1.01 | S. cerevisiae deletion strains, locus YPL055C, strain LGE1, stronger effect = lower value 1.04 | S. cerevisiae deletion strains, locus YPL078C, strain atp4, stronger effect = lower value 1.01 | S. cerevisiae deletion strains, locus YPL106C, strain sse1, stronger effect = lower value 0.973 | S. cerevisiae deletion strains, locus YPL240C, strain hsp82, stronger effect = lower value 1 | S. cerevisiae deletion strains, locus YPL241C, strain CIN2, stronger effect = lower value 0.962 | S. cerevisiae deletion strains, locus YPL256C, strain CLN2, stronger effect = lower value 1.03 | S. cerevisiae deletion strains, locus YPR119W, strain clb2, stronger effect = lower value 1 | S. cerevisiae deletion strains, locus YPR141C, strain kar3, stronger effect = lower value 1.01 | S. cerevisiae deletion strains, locus YPR163C, strain tif3, stronger effect = lower value 1 | S. cerevisiae deletion strains, locus YPR167C, strain met16, stronger effect = lower value 1 | S. cerevisiae deletion strains, strain wtn01, stronger effect = lower value 1.01 | S. cerevisiae strains, strain wild type, stronger effect = lower value 1.02
